Source: PubChem BioAssay (National Center for Advancing Translational Sciences (NCATS))
Hits are enriched below; roughly 2.7% of the tested compounds scored in any of these assays.
GLP1R ag = qHTS of GLP-1 Receptor Agonists; Glucagon-like peptide 1 receptor (Homo sapiens), P43220; Potency, µM (titrated, usually from 45.6 µM), without a hit: top-dose activation, usual class: activators; hit rate 0.007% among 380,000; HEK293 GLP-1R CRE-luciferase, luminescence, 4-6 h; cells express a hypersensitive GLP-1R form; note: % of control where 0% means no effect
Target sequence (P43220 whole entry, looked up): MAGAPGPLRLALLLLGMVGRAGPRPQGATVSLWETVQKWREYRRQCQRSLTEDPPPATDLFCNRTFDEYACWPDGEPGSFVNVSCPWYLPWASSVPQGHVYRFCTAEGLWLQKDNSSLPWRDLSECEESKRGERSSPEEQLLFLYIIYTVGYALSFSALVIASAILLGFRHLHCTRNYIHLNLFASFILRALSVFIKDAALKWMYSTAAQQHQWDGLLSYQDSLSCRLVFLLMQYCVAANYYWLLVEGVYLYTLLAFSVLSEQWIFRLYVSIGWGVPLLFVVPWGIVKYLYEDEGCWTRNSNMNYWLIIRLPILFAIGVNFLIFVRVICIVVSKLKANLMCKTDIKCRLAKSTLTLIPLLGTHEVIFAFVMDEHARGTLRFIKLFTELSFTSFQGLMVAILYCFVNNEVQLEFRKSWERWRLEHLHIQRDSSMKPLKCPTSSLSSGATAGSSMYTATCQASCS
Integrin act MD = qHTS for Activators of Integrin-Mediated Alleviation for Muscular Dystrophy; alpha7betagal myoblasts, beta-gal FDG fluorescence, 48 h; Potency, µM (titrated, usually from 38.3 µM), without a hit: at the top dose activation, most hits filed as activators; hit rate 0.064% among 350,000;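 note: 100% = response of the positive control SU9516; nearly all actives have a fitted effect of over 60% in size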
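Alpha7betagal+/- myoblasts (passage 13) were plated 16-24 hr, then exposed to compounds (1:260 dilution of DMSO stock) for 48 hours at 37C. After MPER lysis, β-galactosidase reporter activity was read as FDG fluorescence (ex 480/em 540) after 30 minutes.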
BRCA1 expr up = qHTS Assay to Identify Small Molecule Activators of BRCA1 Expression; hit rate 1.1% among 380,000; MCF7-BRCA1-FFLuc reporter, luminescence, 48 h; response scale: scaled: vehicle 0%, 10 µM genistein 100%; Potency, µM (highest dose often 46.1 µM), for inactives: top-dose activation, usual class: activators; note: nearly all actives have a fitted effect of over 80% in size
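Using MCF7 cells harboring a BRCA1 firefly luciferase reporter, plated 2 h before compound pinning, the screen measured luminescence after 48 h incubation. Responses were normalized to DMSO and 10 microM genistein, then fitted for concentration-effect.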
GLP1R cytotox = qHTS of GLP-1 Receptor Inverse Agonists: Cytotox Screen. HEK293 cAMP-luciferase reporter cells, luminescence, 24 h. Potency, µM (titrated, usually from 38.3 µM), without a hit: at the highest dose activity change, negative = inhibition, usual class: inhibitors. hit rate 0.13% among 410,000;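 note: loss of luciferase light is scored as toxicity; % is set by controls: 0 for no effect and ±100 for the full control effect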
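A 23 nL compound transfer followed 12 hours of cell culture at 37 deg C; exposure then lasted 24 hr. Luciferase assay detection reagent was dispensed and plates read for luminescence after a 12 min room-temperature wait.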
GLP1R inv ag = qHTS of GLP-1 Receptor Inverse Agonists (Inhibition Mode) | hit rate 1.6% among 410,000 | AID 624417, 2012 | Potency, µM (top dose mostly 38.3 µM), for inactives: at the highest dose activity change, negative = inhibition, usual class: inhibitors | Glucagon-like peptide 1 receptor (Homo sapiens), P43220 | HEK293 GLP-1R CRE-luciferase, luminescence, 24 h; GLP-1R form is constitutively active; note: % is set by controls: 0 for no effect and ±100 for the full control effect; nearly all actives have a fitted effect of over 55% in size
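Seeding at 200 cells/uL, 12 h culture, 24 hr compound treatment, then luciferase reagent and a luminescence read; cells are HEK293 stably expressing a constitutively active GLP-1R plus cAMP-responsive luciferase.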
* marks the source's active call; other numbers are inactive results; i = inactive; ? = inconclusive; . = no result shown; [ ] = dose if it differs, or a comment. Calls come from the whole dose curve; as a rule, active = well fitted curve in the direction sought with a large enough effect; inconclusive = small, poorly fitted or top-dose-only effect, or another doubt; inactive = no such curve, though single readings can be large; an effect the other way counts as inactive or inconclusive. Potency is the fitted concentration of half-maximal effect.

SMILES	GLP1R ag	Integrin act MD	BRCA1 expr up	GLP1R cytotox	GLP1R inv ag
Cc1cc([N+](=O)[O-])ccc1NC(=O)c1csc(C)c1C	9.3%	-3.3%	5.01µM*	-24.9%	15.5%
COc1ccc(NC(=O)C2CCCN(c3ncnc4c3nc3n4CCCCC3)C2)c(OC)c1 (configuration not stated)	.	.	.	-0.9%	5.4%
COc1cc2sc(-c3ccccc3OC)c(-c3ccc(OCCN4CCCCC4)cc3)c2cc1OC	0.8%	-38.2%	-59.3%	-29.1%	?
NC(=O)C1CCN(c2nc(-c3ccc4ccccc4c3)cs2)CC1	2.0%	.	12.6µM*	.	.
COc1cccc(/C=N/Nc2cc(-n3nc(C)cc3-c3ccccc3)ncn2)c1O	-32.8%	-22.0%	-89.8%	2.24µM*	3.55µM*
Cc1ccc(C)c(N2CCN(S(=O)(=O)c3ccc4[nH]c5c(c4c3)CCCCC5)CC2)c1	-4.8%	.	-31.9%	-11.1%	?
CCC(=O)c1ccc(OCc2ccccc2)c(OC)c1	21.6%	-6.3%	6.31µM*	6.3%	-8.4%
CC(=O)Oc1ccc2ccccc2c1C(NC(=O)Cc1ccccc1)c1ccccc1Cl (configuration not stated)	-14.4%	-27.3%	-64.7%	?	5.62µM*
O=C(Nc1ccccc1Br)c1cnn2c1NC(=C1CC1)C=C2C(F)F	.	.	-23.7%	.	.
COc1ccccc1N1CCN(/N=C/C(Cl)=C/c2ccccc2)CC1	16.5%	-25.4%	3.98µM*	-15.1%	?
CC(=O)c1sc(NC(=O)c2ccccc2C)nc1C	9.1%	10.4%	12.6µM*	-3.0%	6.3%
CN(CC(=O)NCCCc1ccccc1)Cc1ccc(Br)cc1	1.2%	10.7%	3.5%	0.0%	?
O=C(N/N=C(/CC(=O)c1cccs1)C(F)(F)F)c1ccc(O)cc1	3.6%	34.7%	-13.1%	-29.2%	?
CCn1ccc2cc(S(=O)(=O)N3CCC(C(=O)NCC(C)c4ccccc4)CC3)ccc21 (configuration not stated)	.	.	.	-12.3%	5.6%
O=C(/C=C\Nc1cccc(F)c1)c1ccc2c(c1)OCO2	-4.4%	9.8%	?	6.2%	10µM*
C/C(=N\NC(=O)c1cc(-c2cccs2)nc2ccccc12)c1ccccn1	7.5%	-7.8%	-77.3%	?	2.82µM*
O=S(=O)(c1ccc(Br)cc1)c1nc(-c2ccco2)oc1SCc1ccccc1F	.	.	.	16.9%	?
COc1ccccc1-c1sc2cc3c(cc2c1-c1ccc2c(c1)OCO2)OCO3	2.7%	22.9%	-15.7%	4.3%	?
Cc1c(CN(C)C)c2c(n1Cc1ccccc1)C(=O)c1ccc(Br)cc1-2	-11.9%	-64.4%	-50.1%	?	0.0%
NCCCCC(NC(=O)C1CCCN1C(=O)C1CSSCC(N)C(=O)NC(Cc2ccccc2)C(=O)NC(Cc2ccccc2)C(=O)NC(CCC(N)=O)C(=O)NC(CC(N)=O)C(=O)N1)C(=O)NCC(N)=O (configuration not stated)	-0.2%	.	.	.	.
CN1[C@@H]2CC[C@@H]1CC(OC(=O)[C@H](CO)c1ccccc1)C2 (some centres not stated)	7.3%	.	.	.	.
CCCCN(c1ccccc1)S(=O)(=O)c1cccc(C(=O)Nc2c(C)n(C)n(-c3ccccc3)c2=O)c1	-35.0%	2.0%	-29.9%	-7.4%	11.2µM*
Cc1cc2ncn(-c3ncnc4sc(C)c(C)c34)c2cc1C	5.4%	3.7%	2.8%	-1.6%	7.08µM*
CC1CCc2c(C(=O)NCc3ccccn3)csc2C1 (configuration not stated)	8.9%	-2.6%	11.2µM*	7.1%	4.5%
CCc1cc2c(CN(C)Cc3ccccc3F)cc(=O)oc2cc1O	21.0%	-34.7%	-62.1%	451.7%	?
SMILES	GLP1R ag	Integrin act MD	BRCA1 expr up	GLP1R cytotox	GLP1R inv ag
CCSc1ncc(/C=N/Nc2ccc(Cl)cc2)n1C	15.5%	7.5%	19.5%	3.1%	?
N#CC1=C(N)NC(SCc2ccc(Br)cc2)=C(C#N)C12CCCCC2	1.4%	7.0%	-19.6%	-14.2%	10µM*
CCOC(=O)c1ccc(N=c2sc(C(=O)OC)cc(=O)n2Cc2ccco2)cc1	6.5%	7.4%	-39.1%	?	4.47µM*
COc1cccc(C(=O)CSc2nccn2C)c1	17.0%	-28.5%	56.6%	-9.0%	41.7%
O=[N+]([O-])c1ccc2c(c1)C=C/C2=C\c1ccc(C=S)cc1	.	.	5.62µM*	.	.
O=C1C2CC=CCC2C(=O)N1Nc1ccccc1 (configuration not stated)	1.1%	23.1%	-26.2%	-29.3%	?
Cc1cc(C)cc(OCCn2nnc3ccccc32)c1	7.5%	15.6%	11.2µM*	1.8%	-14.5%
CCc1ccccc1NC(=O)c1ccc(F)c(S(=O)(=O)N2CCN(c3ccccc3OC)CC2)c1	.	.	.	-9.8%	?
COc1ccc2ccccc2c1CN1CCN(C(=O)c2ccco2)CC1	7.4%	-29.4%	-7.2%	?	?
CCOC(=O)C1=C(CNCc2ccc(C)cc2)NC(=O)NC1c1ccc(OC)cc1 (configuration not stated)	9.6%	-27.9%	-62.7%	?	12.6µM*
CC(C)CNC(=O)c1ccccc1NC(=O)CCSc1ccccc1	24.6%	1.5%	-0.7%	-8.7%	7.08µM*
Cc1ccc(NC(=O)COc2ccc3c(c2)OCO3)c(Cl)c1	5.7%	16.9%	14.1µM*	2.7%	9.4%
Cc1ccc(S(=O)(=O)N2CCCCC2)cc1NC(=O)CNC(C)c1ccc(Cl)c(Cl)c1 (configuration not stated)	-5.4%	-28.4%	-79.4%	-16.5%	2.82µM*
COc1ccc(OC)c(CNC(=O)CCCc2cn(C)c3ccccc23)c1	-3.3%	12.2%	-22.5%	3.1%	?
CC(C)(C)c1cc(C(=O)NCCN2CCCC2)cc(C(C)(C)C)c1	0.0%	-67.2%	-23.9%	0.0%	12.6µM*
Cc1ccc2nc(-c3ccc(Cl)c(NC(=O)COc4ccc([N+](=O)[O-])cc4)c3)oc2c1	.	.	.	-0.6%	18.3%
Cc1cc2ncn(-c3ncnc4scc(-c5ccccc5)c34)c2cc1C	-2.5%	2.0%	-29.1%	-3.2%	?
CC(C)c1ccc(-c2nnc3n(CCc4ccccc4)c(=O)c4ccccc4n23)cc1	.	.	.	-5.4%	7.7%
Cc1nc2ccc(C(=O)OC(C)C(=O)c3c(C)[nH]c4ccccc34)cc2nc1C (configuration not stated)	.	.	14.5%	.	.
CN1CCN(C(=S)NC(=O)c2ccccc2Cl)CC1	-5.5%	-13.1%	3.0%	-12.6%	-19.4%
O=C(Cc1cccc2ccccc12)NCC(=O)N1CCN(Cc2cccc(C(F)(F)F)c2)CC1	1.9%	-11.5%	-39.2%	-3.1%	10µM*
COc1ccc(-n2cc(-c3ccccc3)c3c(NCCc4ccc(OC)c(OC)c4)ncnc32)cc1	.	.	.	-10.8%	?
O=C(Nc1ccc(N2CCOCC2)cc1)c1cccc(-n2cnnc2)c1	3.9%	3.8%	16.6%	-1.6%	6.3%
CC(C)(c1ccccc1)c1ccc(OCCCN2CCNCC2)cc1	11.6%	-70.1%	-70.7%	?	1.12µM*
Fc1cccc(Cn2cc(C(=S)N3CCCCC3)c3ccccc32)c1	1.5%	-35.3%	-44.3%	4.4%	7.94µM*
